Hits are enriched below; roughly 1.3% of the tested compounds scored in any of these assays.
TrxR1 inh – rat TrxR1 inhibition; actives 1% (n = 390,000); Potency, µM (top dose mostly 114 µM), hits mostly inhibitors; recombinant rTrxR1, NADPH fluorescence consumption, selenite substrate; note: nearly all actives have a fitted effect of over 65% in size
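Rat TrxR1 (90 nM in the dispensed reagent) was pre-reduced with 400 uM NADPH for 5 min at room temperature, then incubated with compound for 15 min. After 400 uM selenite was added, NADPH fluorescence (Ex 340/Em 450 nm) was followed for 8 min.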
Pin1 inh – blocks the human prolyl isomerase Pin1 | Pin1 FP peptide displacement, HiFluor488, 10 min | actives 0.009% (n = 390,000) | AID 504891 | Potency, µM (series often up to 115 µM), actives largely listed as inhibitors | Q13526; active = well fitted inhibition curve with a large enough effect in the polarisation, with a control signal flat, not every such curve was filed as active; inconclusive = small, poorly fitted or top-dose-only effect, or effect the other way, or a change in a side signal; inactive = no such curve, though single readings can be large or run the other way; the % refers to the polarisation
Target sequence (Q13526 whole entry, looked up): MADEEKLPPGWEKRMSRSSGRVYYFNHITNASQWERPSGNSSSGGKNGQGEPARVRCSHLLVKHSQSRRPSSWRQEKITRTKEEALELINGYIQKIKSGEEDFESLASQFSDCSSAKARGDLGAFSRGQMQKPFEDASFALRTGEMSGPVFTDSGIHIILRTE
TrxR1 substrate – substrates of rat thioredoxin reductase 1; actives 0.01% (n = 390,000); purified TrxR1 substrate turnover, NADPH consumption readout; AID 588456; Potency, µM (titrated, usually from 114 µM); O89049; note: nearly all actives have a fitted effect of over 50% in size
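Rat TrxR1, dispensed at 90 nM, was prereduced with 400 uM NADPH (final) for 5 min at ~22 deg C, then incubated with compound 15 min before 400 uM selenite. A first-read NADPH fluorescence drop versus no-compound background flagged substrates.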
Giardia kill – kills Giardia lamblia; actives 0.15% (n = 340,000); Giardia lamblia trophozoite viability; AID 540267; activity change, % at 7.66 µM, hits read low; in the data active = activity change below about -80%; inconclusive = between about -30% and that limit;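 note: parasites exposed to compound for two days anaerobically before the ATP read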
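Each well holds 100 Giardia trophozoites and compound. After two days (48 hrs) at 37 deg C in anaerobic conditions, ATP is quantified by luminescence.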
KAT2A inh – GCN5L2 (KAT2A) acetyltransferase inhibition. Q92830. GCN5L2 HAT assay, ThioGlo1 CoA-SH fluorescence. Potency, µM (series often up to 58.9 µM), usual class: inhibitors. actives 0.21% (n = 390,000). AID 504327
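ThioGlo1-coupled HAT assay: 20nM GCN5L2, 70uM acetyl-CoA, 75uM H3(1-25) peptide, pH 7.5. Fluorescence read at 340/540nm at start and after 20 min at room temperature.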
GALK inh – blocks human galactokinase activity; actives 0.007% (n = 270,000); P51570; Potency, µM (series often up to 57.5 µM), hits mostly inhibitors; AID 1868; Purified GALK, Kinase-Glo residual ATP luminescence
Target sequence (P51570 whole entry, looked up): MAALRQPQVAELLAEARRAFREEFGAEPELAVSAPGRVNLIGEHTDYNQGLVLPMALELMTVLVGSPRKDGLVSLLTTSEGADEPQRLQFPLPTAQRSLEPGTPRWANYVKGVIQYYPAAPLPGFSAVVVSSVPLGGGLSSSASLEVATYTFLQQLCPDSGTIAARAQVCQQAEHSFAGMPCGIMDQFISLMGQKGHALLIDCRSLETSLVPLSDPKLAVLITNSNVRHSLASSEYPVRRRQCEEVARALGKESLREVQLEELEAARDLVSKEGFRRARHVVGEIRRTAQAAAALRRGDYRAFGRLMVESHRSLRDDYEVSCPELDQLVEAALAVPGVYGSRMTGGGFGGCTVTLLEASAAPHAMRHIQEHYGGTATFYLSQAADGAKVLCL
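Luminescence from leftover ATP (Ultra-Glo luciferase/luciferin) served as read-out after a 1 h room-temperature reaction of 5 nM GALK with 35 uM ATP and 100 uM galactose.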
Of the large screens only hits and unclear results are named; the others gave an inactive call; ! = repeats disagree. Unless noted, calls come from the whole dose curve; as a rule, active = well fitted curve in the direction sought with a large enough effect; inconclusive = small, poorly fitted or top-dose-only effect, or another doubt; inactive = no such curve, though single readings can be large; an effect the other way counts as inactive or inconclusive.

CCCN(CCC)c1ccc(/C=C/c2ccnc3ccccc23)cc1	none (no result: Pin1 inh, Giardia kill, KAT2A inh, GALK inh)
O=C(Nc1ccc(-c2nc3ncccc3o2)cc1)c1ccc(Br)o1	none
CSc1nc(=S)c2[nH]c(=S)[nH]c2[nH]1	KAT2A inh 3.2µM
COc1ccc(-c2ccc3ncnc(NCc4ccc(C)o4)c3c2)cc1OC	none (no result: TrxR1 inh, TrxR1 substrate, Giardia kill, KAT2A inh, GALK inh)
CCn1c(C)nc([N+](=O)[O-])c1C(=O)O	none
CCS(=O)(=O)c1ncc(Cl)c(C(=O)Nc2ccc(C)cc2)n1	TrxR1 inh inconclusive, Pin1 inh inconclusive
CS(=O)(=O)N1CCN(c2ccccc2NC(=O)c2ccc3c(c2)OCCO3)CC1	none
COCCn1c(=NC(=O)CCS(=O)(=O)c2ccccc2)sc2ccccc21	TrxR1 inh 7.1µM (no result: KAT2A inh, GALK inh)
Nc1nc(=S)c2[nH]c(=S)[nH]c2[nH]1	none (no result: KAT2A inh, GALK inh)
CC(C)(C)n1ncc2c(=O)n(Cc3cccc(F)c3)cnc21	none (no result: Pin1 inh, Giardia kill, KAT2A inh, GALK inh)
Cc1cc(O)c(C(c2ccc(F)cc2)N2CCN(c3ccccc3)CC2)c(=O)n1Cc1ccco1 (stereo not given)	TrxR1 inh inconclusive (no result: Giardia kill, GALK inh)
Cc1cccc(NC(=O)c2ccc([N+](=O)[O-])s2)n1	Giardia kill -89.0
Cc1cc(C)c2c(NC(=O)CCl)nn(C)c2n1	TrxR1 inh inconclusive
CCn1c(=N)n(CC(=O)c2cccc([N+](=O)[O-])c2)c2ccccc21	none
CN(C)C(=O)c1ccc(NC(=O)CSc2nnc(-c3cccs3)n2N)cc1	none (no result: GALK inh)
O=[N+]([O-])c1cccc2nc3ccccc3c(NCCCn3ccnc3[N+](=O)[O-])c12	Giardia kill -95 (no result: KAT2A inh, GALK inh)
O=C(O)c1cc2ccccc2c(N=Nc2cccnc2)c1O	Pin1 inh inconclusive, Giardia kill -82
O=C(O)c1ccc2c(c1)C1C=CCC1C(c1ccncc1)N2 (stereo not given)	Pin1 inh inconclusive
CNCC(O)COc1ccccc1 (stereo not given)	TrxR1 inh 71µM
COc1ccc(NS(=O)(=O)c2ccc3c(c2)[C@H]2C=CC[C@H]2[C@@H](c2ccc(C(=O)O)cc2)N3)cc1	TrxR1 inh inconclusive, KAT2A inh inconclusive (no result: Pin1 inh)
Cc1cc(C)nc(SCc2cc(=O)c(OC(=O)c3ccc(Cl)c([N+](=O)[O-])c3)co2)n1	TrxR1 inh inconclusive
O=C(Nc1ccccc1N1CCOCC1)c1ccc([N+](=O)[O-])s1	TrxR1 inh inconclusive, Giardia kill -89.4 (no result: GALK inh)
Cc1ccc(-c2cc(C(=O)Nc3cccnc3)c3ccccc3n2)o1	TrxR1 inh 8.9µM, Pin1 inh inconclusive, KAT2A inh inconclusive
Cc1cc(C)cc(N(C(=O)CNC(=O)c2ccco2)C(C(=O)NC2CCCCC2)c2ccncc2)c1 (stereo not given)	none
CC(=O)C[C@H]1c2cc(F)cc(F)c2S(=O)(=O)N1C1CCN(Cc2ccccc2)CC1	none (no result: Pin1 inh, Giardia kill, KAT2A inh, GALK inh)
COC(=O)c1ccc(OC(=O)/C=C/c2ccco2)cc1	none
Cc1cc(O)c(C(c2ccccc2)N2CCN(c3ccc(F)cc3)CC2)c(=O)n1Cc1ccco1 (stereo not given)	TrxR1 inh 10µM (no result: Giardia kill, GALK inh)
O=C(Oc1ccc(N(C(=O)c2ccncc2)S(=O)(=O)c2ccc(F)cc2)cc1)c1ccncc1	TrxR1 inh 35µM, TrxR1 substrate inconclusive
Cc1cc(N(C)C)c(C)cc1/C=C/c1ccnc2ccccc12	none (no result: Pin1 inh, Giardia kill, KAT2A inh, GALK inh)
COC(=O)c1cn[nH]c1NC(=S)Nc1ccccc1C	TrxR1 inh 0.79µM
Cc1ccc(Nc2nc3ccccc3c3nncn23)cc1C	none (no result: Giardia kill, GALK inh)
O=c1c2ccccc2sn1-c1ccc(S(=O)(=O)N2CCCC2)cc1	KAT2A inh 0.5µM
c1ccc2c(c1)OCCc1c-2[nH]c2ccccc12	none (no result: GALK inh)
Cc1cc(C)c2c(=O)n(CC(=O)NCCCN3CCOCC3)sc2n1	KAT2A inh 18µM
Cc1ccc(NC(=O)Cn2sc3nc(C)cc(C)c3c2=O)c(Cl)c1	KAT2A inh 28µM
O=C(O)c1ccc(NC2=C(n3nnc4ccccc43)C(=O)c3ccccc3C2=O)cc1	TrxR1 inh 7.1µM

Screening results: PubChem BioAssay, National Center for Advancing Translational Sciences (NCATS)
